Reference: PubChem BioAssay (Tox21)
Records with an inconclusive call do not appear. Activity calls are given as the source filed them. Unless noted, the call rests on the fitted dose curve.

Key:
[1] = Nuclear factor erythroid 2-related factor 2/antioxidant responsive element (Nrf2/ARE) small molecule agonists: qHTS cell viability counter screen in human keratinocytes (AID 1919968; active means well fitted curve in the direction sought with a large enough effect in the repeat runs; an effect the other way counts as inactive or inconclusive; further: nearly all actives have a fitted effect of over 55% in size)
Procedure, shortened: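 In human HaCaT keratinocytes stably expressing an ARE-driven luciferase, compound exposure lasted 23 h at 37 C under 5% CO2. Viable cells are quantified with a protease-based fluorogenic reagent (CellTiter-Fluor) read 1 h after addition.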

[2] = target: Gonadotropin-releasing hormone receptor (Homo sapiens) (UniProt P30968); assay: Human gonadotropin-releasing hormone receptor (GnRHR) small molecule agonists, calcium flux assay in GnRHR-HEK293 cells (AID 1920063); further: nearly all actives have a fitted effect of over 35% in size
Procedure, shortened: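 Intracellular calcium rise is the read-out: engineered human GnRHR HEK293 cells, dye-loaded, are exposed to DMSO-dissolved compounds and fluorescence at Ex/Em 480/540 is tracked for 3 min.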

[3] = target: KiSS-1 receptor (Homo sapiens) (UniProt Q969F8); assay: Human kisspeptin (KISS1R) small molecule agonists, calcium flux assay in KISS1R-HEK293 cells (AID 1920064; active means well fitted curve in the direction sought with a large enough effect in the repeat runs; an effect the other way counts as inactive or inconclusive)
Procedure, shortened: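 Concentration-response testing used 15 concentrations in triplicate on human KISS1R-expressing HEK293 cells. Calcium-dependent fluorescence (Ex/Em 480/540) was followed kinetically for 3 min after compound transfer.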

[4] = G protein-coupled receptor (GPCR) small molecule agonists, calcium flux assay: HEK293 wild type cell line counter screen (AID 1920065)
Procedure, shortened: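 Fluorescence intensity signals activation. After overnight (18 h) culture and a 1 h calcium dye load at 37 C, compounds are added by pin tool and the plate read at 480/540 nm for 3 min in 1 s steps.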

[5] = p53 small molecule agonists, cell-based qHTS assay with rat liver microsomes: qHTS cell viability counter screen (AID 1963580); further: nearly all actives have a fitted effect of over 45% in size
Procedure, shortened: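 Luminescent ATP readout (CellTiter-Glo, 30 min at room temperature) reports viability of p53RE-bla HCT-116 cells after 16 h at 37 C with test compounds under metabolic activation by rat liver microsomes and NADPH at 0.5 mg/mL final each.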

[6] = p53 small molecule agonists, cell-based qHTS assay: qHTS cell viability counter screen (AID 1963581); further: nearly all actives have a fitted effect of over 45% in size
Procedure, shortened: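 Luminescence from CellTiter-Glo, reflecting ATP content, serves as the cytotoxicity measure; it is taken after the 2 h reporter substrate step in HCT-116 p53RE-bla cells dosed for 16 h at 37 C.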

[7] = target: 5-hydroxytryptamine receptor 2A (Homo sapiens) (UniProt P28223); assay: 5-hydroxytryptamine receptor 2A (HTR2A) small molecule antagonists, cell-based qHTS assay (AID 1963586); further: nearly all actives have a fitted effect of over 45% in size
Procedure, shortened: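 CHO cells stably expressing human HTR2A were plated for 18 h at 37 C, then loaded with calcium dye for 1 h. Compounds were preincubated 5 min at room temperature before DOI (4 nM solution) was added. Kinetic fluorescence was read for 3 min.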

[8] = target: 5-hydroxytryptamine receptor 2A (Homo sapiens) (UniProt P28223); assay: 5-hydroxytryptamine receptor 2A (HTR2A) small molecule agonists, cell-based qHTS assay (AID 1963587); further: nearly all actives have a fitted effect of over 30% in size
Procedure, shortened: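 HTR2A-CHO cells, plated 18 h at 37 C/5% CO2, dye-loaded 1 h at 37 C; compounds in DMSO added by pin tool (agonist mode). Intracellular calcium flux read as kinetic fluorescence on FDSS over 2 min at 1 s intervals.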

[9] = target: Muscarinic acetylcholine receptor M1 (Homo sapiens) (UniProt P11229); assay: Cholinergic receptor muscarinic 1 (CHRM1) small molecule antagonists, cell-based qHTS assay (AID 1963588); further: nearly all actives have a fitted effect of over 40% in size
Procedure, shortened: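 Compounds were tested at 15 concentrations in three independent runs. Dye-loaded CHRM1-CHO cells were exposed 5 min at room temperature before stimulation by acetylcholine added at 50nM. Intracellular calcium was read kinetically on FDSS for 3 min.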

[10] = target: Muscarinic acetylcholine receptor M1 (Homo sapiens) (UniProt P11229); assay: Cholinergic receptor muscarinic 1 (CHRM1) small molecule agonists, cell-based qHTS assay (AID 1963589); further: nearly all actives have a fitted effect of over 35% in size
Procedure, shortened: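 Fluorescent calcium dye reports M1 activation in stably transfected CHO cells. Compounds, 15 concentrations, added after 1 h dye loading at 37 C; kinetic reading at 1 sec intervals.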

[11] = cAMP Responsive Elements (CRE) small molecule agonists, cell-based qHTS assay (AID 1963590)
Procedure, shortened: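 Compound exposure lasted 3 h at 37 C/5% CO2 in CRE-bla HEK 293T cells grown in assay medium with 10% dialyzed FBS and 25 mM HEPES. Reporter signal came from LiveBLAzer B/G FRET substrate, 2 h, room temperature.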

[12] = cAMP Responsive Elements (CRE) small molecule antagonists, cell-based qHTS assay (AID 1963591; active means well fitted inhibition curve with a large enough effect in the signal ratio in the repeat runs, not every such curve was filed as active; the % refers to the signal ratio)
Procedure, shortened: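 Stimulation used NKH477 at a final 0.25 uM for 3 h in compound-treated CRE-bla HEK293T cells, seeded 18 h beforehand. Reporter activity was measured with LiveBLAzer B/G FRET substrate after 2 h at room temperature.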

[13] = target: Beta-2 adrenergic receptor (Homo sapiens) (UniProt P07550); assay: Adrenergic beta2 receptor (ADRB2) small molecule antagonists, cell-based qHTS assay (AID 1963592); further: series mostly up to about 92 µM; nearly all actives have a fitted effect of over 50% in size
Procedure, shortened: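 Assay format: CHO-ADRB2 cells, 18-20hr seeding at 37C/5% CO2, then compound plus 1nM isoproterenol agonist mix for 0.5hr RT. Homogeneous time-resolved fluorescence cAMP detection after 1hr, expressed as 665/615 nm ratio.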

[14] = target: D(2) dopamine receptor (Homo sapiens) (UniProt P14416); assay: Dopamine D2 receptor (DRD2) small molecule agonists, cell-based qHTS assay (AID 1963594); further: nearly all actives have a fitted effect of over 35% in size
Procedure, shortened: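 HEK293 cells stably expressing DRD2 were cultured 24 h at 37 C, then given Ro20-1724 (0.1 mM final) and compounds for 10 min at room temperature. NKH477 (200nM) was then added for 30 min. cAMP was read by HTRF.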

[15] = target: D(2) dopamine receptor (Homo sapiens) (UniProt P14416); assay: Dopamine D2 receptor (DRD2) small molecule antagonists, cell-based qHTS assay (AID 1963595; active means well fitted inhibition curve with a large enough effect in the signal ratio in the repeat runs, with a control signal flat; the % refers to the signal ratio)
Procedure, shortened: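 In this cell-based antagonist screen, compounds act for 10 min at room temperature before a 30 min challenge with 12 nM quinpirole and 200 nM NKH477. cAMP is quantified by HTRF competition in DRD2-HEK293 cells containing 0.1 mM Ro20-1724.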

[16] = p53 small molecule agonists, cell-based qHTS assay with human liver microsomes (AID 1963577)
Procedure, shortened: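 Compounds act here after metabolic activation: human liver microsomes and NADPH, both at 0.5 mg/mL final, were co-added to p53RE-bla cells. Incubation ran 16 h at 37 C, followed by LiveBLAzer detection.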

[17] = p53 small molecule agonists, cell-based qHTS assay with rat liver microsomes (AID 1963578)
Procedure, shortened: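 Read-out is beta-lactamase reporter fluorescence (LiveBLAzer, 2 h, room temperature, dark) in p53RE-bla cells treated 16 h at 37 C with compound, rat liver microsomes and NADPH, both 0.5 mg/mL final.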

[18] = p53 small molecule agonists, cell-based qHTS assay with human liver microsomes: qHTS cell viability counter screen (AID 1963579); further: nearly all actives have a fitted effect of over 45% in size
Procedure, shortened: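 Cells carrying the p53 response-element beta-lactamase reporter are treated for 16 h at 37 C with test compounds in the presence of human liver microsomes and NADPH (both 0.5 mg/mL final); ATP-based CellTiter-Glo luminescence then reports viability.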

[19] = p53 small molecule agonists, cell-based qHTS assay (AID 1963582; active means well fitted activation curve with a large enough effect in the signal ratio in the repeat runs, not every such curve was filed as active; the % refers to the signal ratio)
Procedure, shortened: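 After plating, p53RE-bla cells sat 5 h in the incubator; compounds or DMSO vehicle were pinned in; a 16 h incubation at 37 C followed; FRET substrate was added and, 2 h later at RT, fluorescence was measured.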

[20] = target: Beta-2 adrenergic receptor (Homo sapiens) (UniProt P07550); assay: Adrenergic beta2 receptor (ADRB2) small molecule agonists, cell-based qHTS assay (AID 1963593);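 further: CHO cells stably overexpressing human ADRB2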
Procedure, shortened: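 CHO cells stably over-expressing ADRB2 were plated overnight at 37C, then dosed with compounds plus a stimulation mix containing 100uM IBMX and 25uM Ro-20-1724 for 0.5hr at room temperature. cAMP was measured by HTRF competition, 1hr.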

Measured: Potency

KiSS-1 receptor (Homo sapiens), sequence (Q969F8 whole entry, looked up): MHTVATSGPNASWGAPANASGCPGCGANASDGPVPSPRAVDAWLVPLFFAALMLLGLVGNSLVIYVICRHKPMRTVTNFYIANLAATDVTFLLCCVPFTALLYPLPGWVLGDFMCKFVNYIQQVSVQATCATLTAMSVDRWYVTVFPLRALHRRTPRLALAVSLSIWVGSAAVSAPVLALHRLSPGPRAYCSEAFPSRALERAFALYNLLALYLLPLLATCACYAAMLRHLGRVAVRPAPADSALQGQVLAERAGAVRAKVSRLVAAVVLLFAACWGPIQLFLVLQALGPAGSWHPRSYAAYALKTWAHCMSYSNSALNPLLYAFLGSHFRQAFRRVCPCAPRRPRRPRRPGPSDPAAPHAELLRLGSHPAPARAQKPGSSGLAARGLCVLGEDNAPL
Gonadotropin-releasing hormone receptor (Homo sapiens), sequence (P30968 whole entry, looked up): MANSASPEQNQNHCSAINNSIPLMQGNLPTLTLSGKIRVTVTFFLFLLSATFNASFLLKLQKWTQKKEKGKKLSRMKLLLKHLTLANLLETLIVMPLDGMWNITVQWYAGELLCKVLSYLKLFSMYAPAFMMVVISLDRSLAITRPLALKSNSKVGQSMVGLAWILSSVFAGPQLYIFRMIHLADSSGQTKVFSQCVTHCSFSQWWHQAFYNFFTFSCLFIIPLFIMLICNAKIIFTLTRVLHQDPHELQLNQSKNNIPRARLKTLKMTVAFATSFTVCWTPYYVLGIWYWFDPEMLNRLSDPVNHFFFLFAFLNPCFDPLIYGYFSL
Muscarinic acetylcholine receptor M1 (Homo sapiens), sequence (P11229 whole entry, looked up): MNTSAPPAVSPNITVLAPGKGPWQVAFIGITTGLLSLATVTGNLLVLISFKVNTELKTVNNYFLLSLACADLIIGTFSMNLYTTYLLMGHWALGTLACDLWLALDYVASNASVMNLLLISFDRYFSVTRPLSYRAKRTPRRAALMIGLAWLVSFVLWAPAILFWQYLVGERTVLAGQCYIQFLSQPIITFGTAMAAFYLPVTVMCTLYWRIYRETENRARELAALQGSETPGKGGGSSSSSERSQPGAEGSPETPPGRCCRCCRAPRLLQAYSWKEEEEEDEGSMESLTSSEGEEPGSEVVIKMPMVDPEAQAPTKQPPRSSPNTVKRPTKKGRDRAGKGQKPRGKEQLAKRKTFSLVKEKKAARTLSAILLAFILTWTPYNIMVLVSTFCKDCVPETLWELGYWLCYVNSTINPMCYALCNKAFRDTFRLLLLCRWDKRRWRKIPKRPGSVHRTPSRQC
5-hydroxytryptamine receptor 2A (Homo sapiens), sequence (P28223 whole entry, looked up): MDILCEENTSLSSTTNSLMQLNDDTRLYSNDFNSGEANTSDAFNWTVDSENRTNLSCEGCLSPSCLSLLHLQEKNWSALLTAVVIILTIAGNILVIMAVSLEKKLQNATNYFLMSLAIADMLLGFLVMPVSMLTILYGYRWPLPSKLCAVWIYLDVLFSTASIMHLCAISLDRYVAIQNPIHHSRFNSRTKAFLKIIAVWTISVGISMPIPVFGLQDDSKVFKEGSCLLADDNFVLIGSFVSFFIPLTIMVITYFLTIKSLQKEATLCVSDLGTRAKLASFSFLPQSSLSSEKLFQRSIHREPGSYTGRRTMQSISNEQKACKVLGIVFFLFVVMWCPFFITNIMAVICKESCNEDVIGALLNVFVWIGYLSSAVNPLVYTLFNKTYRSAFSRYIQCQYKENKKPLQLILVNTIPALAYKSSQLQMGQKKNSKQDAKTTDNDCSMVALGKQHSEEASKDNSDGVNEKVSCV
Beta-2 adrenergic receptor (Homo sapiens), sequence (P07550 whole entry, looked up): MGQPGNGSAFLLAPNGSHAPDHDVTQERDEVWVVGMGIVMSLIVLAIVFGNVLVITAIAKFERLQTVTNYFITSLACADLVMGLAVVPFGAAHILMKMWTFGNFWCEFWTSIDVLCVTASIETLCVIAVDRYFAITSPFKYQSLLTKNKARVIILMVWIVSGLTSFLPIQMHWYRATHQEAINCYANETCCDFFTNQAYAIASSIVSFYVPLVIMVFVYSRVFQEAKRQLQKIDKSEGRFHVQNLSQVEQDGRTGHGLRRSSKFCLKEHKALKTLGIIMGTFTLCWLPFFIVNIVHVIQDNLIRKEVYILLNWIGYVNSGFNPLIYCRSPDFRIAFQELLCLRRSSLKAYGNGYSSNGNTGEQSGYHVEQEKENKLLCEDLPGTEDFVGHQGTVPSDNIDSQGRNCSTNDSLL
D(2) dopamine receptor (Homo sapiens), sequence (P14416 whole entry, looked up): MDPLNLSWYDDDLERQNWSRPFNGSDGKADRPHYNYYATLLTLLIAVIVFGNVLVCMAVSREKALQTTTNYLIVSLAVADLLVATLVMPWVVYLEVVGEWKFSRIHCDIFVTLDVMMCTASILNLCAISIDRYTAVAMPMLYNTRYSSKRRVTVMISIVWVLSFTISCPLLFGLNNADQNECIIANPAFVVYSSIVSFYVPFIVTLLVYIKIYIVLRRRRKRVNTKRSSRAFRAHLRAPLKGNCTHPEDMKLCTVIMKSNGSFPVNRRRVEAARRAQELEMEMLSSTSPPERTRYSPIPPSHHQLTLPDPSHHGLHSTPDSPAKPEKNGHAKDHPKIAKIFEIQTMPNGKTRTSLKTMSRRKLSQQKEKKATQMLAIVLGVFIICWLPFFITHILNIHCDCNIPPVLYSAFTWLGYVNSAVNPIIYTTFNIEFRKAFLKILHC

CC(=O)OCC(=O)[C@@]1(O)[C@H](C)C[C@H]2[C@@H]3CCC4=CC(=O)C=C[C@]4(C)[C@@]3(F)[C@@H](O)C[C@@]21C
inactive: [1] | [2] | [3] | [4] | [5] | [6] | [7] | [8] | [9] | [10] | [11] | [12] | [13] | [14] | [15]

CC(=O)OCC=C(C)C
inactive: [1] | [2] | [3] | [16] | [17] | [18] | [5] | [6] | [19] | [7] | [8] | [10] | [11] | [12] | [13] | [20] | [14] | [15]

CN(C)CCCCCCN(C)C
inactive: [1] | [2] | [3] | [4] | [7] | [8] | [9] | [10] | [11] | [12] | [13] | [20] | [14] | [15]

c1ccc2sc(SN3CCOCC3)nc2c1
inactive: [1] | [2] | [4] | [16] | [17] | [5] | [6] | [19] | [7] | [8] | [9] | [10] | [12] | [13] | [20] | [14] | [15]

Cc1nn(C)c(Oc2ccccc2)c1/C=N/OCc1ccc(C(=O)OC(C)(C)C)cc1
inactive: [1] | [2] | [3] | [17] | [18] | [5] | [6] | [7] | [8] | [9] | [10] | [20] | [14]

C=CCCCCCCC=C
inactive: [1] | [2] | [4] | [16] | [17] | [18] | [5] | [6] | [19] | [7] | [8] | [10] | [11] | [12] | [13] | [14] | [15]

O=C(CN1CCNCC1)NC1CCCCC1
inactive: [1] | [2] | [4] | [17] | [18] | [5] | [6] | [19] | [7] | [8] | [9] | [10] | [11] | [12] | [20] | [15]
